The text below walks through data of PubChem BioAssay (NCI).

Test systems include NCI-H23 lung; NCI-H226 lung; NCI-H322M lung; HOP-62 NSCLC; NCI-H460 lung; HOP-92 NSCLC; NCI-H522 lung; A549/ATCC NSCLC; 786-0 renal; COLO 205 colon.
Common to all, as to test: NCI-60 one-dose screen, 48 h (100 = growth as untreated, 0 = no growth, -100 = all killed)
Holding throughout (conditions): 10 µM unless noted

The panel holds about 83,000 compounds, 20% with a hit somewhere; the sample as a whole holds those more often.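 Percent growth is the endpoint: 0 to 100 indicates growth inhibition (40 means 60% inhibition), 0 means no net growth, and negative values indicate cell death.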 A number with no mark means an inactive call. Calls of active or inactive are those of the source. The calls were made as follows: active = growth percent below 10; inactive = the rest.

As to `Cn1c(=O)c2c3c(oc2c2ccccc21)C(=O)c1ccccc1C3=O`, the growth is 78.3% with NCI-H23 lung; 73.2% in the assay on NCI-H226 lung; 96.2% in the assay with NCI-H322M lung; 81.8% with HOP-62 NSCLC; 78.5% in the assay on NCI-H460 lung; 101% in the assay on HOP-92 NSCLC. For the same compound, the growth is 50.6% with NCI-H522 lung, 81.7% in the assay on A549/ATCC NSCLC, 107% in the assay on 786-0 renal and 74.5% in the assay with COLO 205 colon.

Take `COc1ccc(-c2oc(=O)ccc2-c2cc(OC)c(OC)c(OC)c2)cc1F`: the growth in the assay with NCI-H23 lung was 81.4%; in the assay with NCI-H226 lung, 82.9%; in the assay with NCI-H322M lung, 95.4%; with HOP-62 NSCLC it was 67.3%; in the assay on NCI-H460 lung it was 56.3%; with HOP-92 NSCLC, 62.6%. Moreover, the growth with NCI-H522 lung was 50.8%; with A549/ATCC NSCLC it was 27.8%; in the assay with 786-0 renal, 75.2%; with COLO 205 colon, 57.5%.

Turning to `C=C(C)c1ccc(/C=N/NC(N)=S)cc1`, the growth in the assay on NCI-H23 lung was 103%; with NCI-H226 lung it was 86.3%; with NCI-H322M lung, 111%; with HOP-62 NSCLC, 77.4%; in the assay on NCI-H460 lung, 99.9%; with HOP-92 NSCLC it was 131%. The growth with NCI-H522 lung was 103%; in the assay on A549/ATCC NSCLC, 118%; with 786-0 renal, 11.4%; with COLO 205 colon it was 120%.

As to `O=C(NCC(c1ccsc1)N1CCCCCC1)c1ccc(C(F)(F)F)cc1` (stereo not given), the growth in the assay with NCI-H23 lung was 93%; with NCI-H226 lung, 91.9%; with NCI-H322M lung, 99.9%; in the assay on HOP-62 NSCLC it was 113%; in the assay on NCI-H460 lung it was 100%; in the assay on HOP-92 NSCLC, 99%. Also, the growth in the assay with NCI-H522 lung was 92.8%; in the assay on A549/ATCC NSCLC, 96.5%; in the assay on 786-0 renal, 96.9%; in the assay on COLO 205 colon it was 102%.

On to `C=CCn1c(C)nc2cc(Nc3nc(Nc4ccc5nc(C)n(CC=C)c5c4)nc4ccccc34)ccc21`, for which the growth was 94.2% in the assay on NCI-H23 lung; 99.8% in the assay with NCI-H226 lung; 109% in the assay with NCI-H322M lung; 101% in the assay with HOP-62 NSCLC; 117% in the assay on NCI-H460 lung; 79.8% in the assay with HOP-92 NSCLC. The growth is 99.1% in the assay with NCI-H522 lung, 96.3% with A549/ATCC NSCLC, 113% with 786-0 renal and 108% with COLO 205 colon.

For `O=S(=O)(NCC[C@@H]1C[C@H]1c1ccc2ccccc2c1)c1ccc(C(F)(F)F)cc1`, the growth in the assay on NCI-H23 lung is 84.9%; in the assay on NCI-H226 lung, 86.1%; in the assay on NCI-H322M lung it was 100%; with HOP-62 NSCLC, 105%; in the assay on NCI-H460 lung, 96.1%; with HOP-92 NSCLC it was 91.4%. Also, the growth with NCI-H522 lung was 83.8%; in the assay with A549/ATCC NSCLC, 85.3%; with 786-0 renal it was 96.3%; in the assay with COLO 205 colon, 105%.

Turning to `Cc1ccc2nc(CN(CCN(Cc3nc4ccc(C)cc4[nH]3)Cc3nc4ccc(C)cc4[nH]3)Cc3nc4ccc(C)cc4[nH]3)[nH]c2c1`, the growth with NCI-H23 lung was -57.3% (active); in the assay on NCI-H226 lung it was -97.1% (active); in the assay on NCI-H322M lung, -95.7% (active); with HOP-62 NSCLC it was -93.3% (active); in the assay with NCI-H460 lung, -94.8% (active); in the assay on HOP-92 NSCLC, -80.7% (active). For the same compound, the growth was -86.4% (active) in the assay on NCI-H522 lung, -89.1% (active) in the assay with A549/ATCC NSCLC, -97.3% (active) with 786-0 renal and -93.4% (active) in the assay with COLO 205 colon.

As for `Cc1cc(C#Cc2ccccc2)ccc1-n1c(/C=C/c2ccc(F)cc2)nc2ccccc2c1=O`, the growth is 71.5% in the assay with NCI-H23 lung; 84.7% in the assay on NCI-H226 lung; 87.5% in the assay with NCI-H322M lung; 122% in the assay on HOP-62 NSCLC; 63.6% with NCI-H460 lung; 39.2% with HOP-92 NSCLC. The growth with NCI-H522 lung is 64.1%; in the assay with A549/ATCC NSCLC, 68.5%; with 786-0 renal it was 80.4%; in the assay with COLO 205 colon it was 53.3%.

With `O=C(/C=C/c1ccccc1)n1c(-c2ccccc2)nc2ccccc21`, the growth in the assay on NCI-H23 lung is 101%; in the assay with NCI-H226 lung it was 101%; in the assay on NCI-H322M lung, 108%; in the assay with HOP-62 NSCLC, 105%; in the assay with NCI-H460 lung it was 103%; in the assay with HOP-92 NSCLC, 91.6%. For the same compound, the growth in the assay on NCI-H522 lung is 102%; with A549/ATCC NSCLC, 101%; in the assay with 786-0 renal it was 100%; in the assay with COLO 205 colon, 109%.

For the compound `Fc1ccc(-c2ccnc3nc(-c4ccncc4)nn23)cc1`, the growth was 112% in the assay on NCI-H23 lung; 102% in the assay on NCI-H226 lung; 99.4% in the assay with NCI-H322M lung; 113% in the assay on HOP-62 NSCLC; 104% in the assay with NCI-H460 lung; 120% with HOP-92 NSCLC. The growth was 107% in the assay with NCI-H522 lung, 98.4% in the assay on A549/ATCC NSCLC, 88.8% in the assay on 786-0 renal and 108% in the assay on COLO 205 colon.

Turning to `C[C@@H](C[C@H](CC1CC1)c1ccccc1)c1ccc2ccccc2c1`, the growth was 100% in the assay on NCI-H23 lung; 109% in the assay with NCI-H226 lung; 101% with NCI-H322M lung; 104% in the assay with HOP-62 NSCLC; 100% with NCI-H460 lung; 102% in the assay with HOP-92 NSCLC. The growth with NCI-H522 lung is 95.2%; with A549/ATCC NSCLC, 98.2%; in the assay with 786-0 renal, 101%; in the assay with COLO 205 colon it was 109%.

Consider `COC(=O)C(CCC(=O)CCl)N1C(=O)c2ccccc2C1=O` (stereo not given), for which the growth in the assay with NCI-H23 lung was 79.1%; with NCI-H226 lung, 70.1%; in the assay on NCI-H322M lung, 91.7%; with HOP-62 NSCLC it was 79.9%; with NCI-H460 lung, 90.1%; in the assay with HOP-92 NSCLC, 49.7%. The growth was -15.1% (active) with NCI-H522 lung, 104% with A549/ATCC NSCLC, 60.3% in the assay on 786-0 renal and 87.8% in the assay on COLO 205 colon.

With `CCCNC(=S)N/N=C(\C)c1ccccn1`, the growth is 35.7% with NCI-H23 lung; 21.5% with NCI-H226 lung; 4.31% (active) with NCI-H322M lung; 44% in the assay on HOP-62 NSCLC; 17.7% in the assay with NCI-H460 lung; 37.2% in the assay on HOP-92 NSCLC. Besides, the growth was 56.4% in the assay with NCI-H522 lung, 31.7% in the assay on A549/ATCC NSCLC, 20.4% with 786-0 renal and 20.8% in the assay on COLO 205 colon.

Regarding `COc1cc(C2CC(c3ccc(Nc4ccnc5cc(Cl)ccc45)cc3)=NN2c2ccccc2)cc(OC)c1OC` (stereo not given), the growth in the assay with NCI-H23 lung was 84.4%; with NCI-H226 lung it was 83.6%; with NCI-H322M lung it was 91.2%; in the assay with HOP-62 NSCLC it was 72.8%; with NCI-H460 lung it was 68.9%; in the assay on HOP-92 NSCLC, 52.5%. Further, the growth is 53% in the assay on NCI-H522 lung, 64.6% in the assay with A549/ATCC NSCLC, 76.1% in the assay on 786-0 renal and 74.1% with COLO 205 colon.
